Results published in PubChem BioAssay AID2599 (Sanford-Burnham Center for Chemical Genomics, 2010).
Screen size: about 330,000 compounds; about 5,800 (1.8%) were called active. This excerpt belongs to a sample that is enriched for actives. Unmarked numbers belong to inactive results.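 The calls were made as follows: active = inhibition above about 50% at the single tested dose (limit read from the data); inactive = the rest.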

Biological target: Sentrin-specific protease 6 (Homo sapiens) (UniProt Q9GZR1)
Sequence (Q9GZR1 628-1112 limits assumed): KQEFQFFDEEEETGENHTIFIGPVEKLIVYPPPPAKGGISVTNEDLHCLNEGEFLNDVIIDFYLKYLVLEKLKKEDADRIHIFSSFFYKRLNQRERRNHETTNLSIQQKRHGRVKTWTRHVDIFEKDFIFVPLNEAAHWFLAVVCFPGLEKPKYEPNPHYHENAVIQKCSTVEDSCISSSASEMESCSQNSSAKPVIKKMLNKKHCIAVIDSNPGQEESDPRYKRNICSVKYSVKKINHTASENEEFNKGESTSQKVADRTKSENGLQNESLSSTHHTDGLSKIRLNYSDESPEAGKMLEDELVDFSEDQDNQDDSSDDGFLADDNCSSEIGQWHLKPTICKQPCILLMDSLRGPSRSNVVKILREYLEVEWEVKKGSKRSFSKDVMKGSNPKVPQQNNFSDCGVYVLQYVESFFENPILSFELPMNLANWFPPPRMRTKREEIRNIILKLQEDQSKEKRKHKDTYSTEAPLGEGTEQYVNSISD
Assay: inhibition of human SENP6 catalytic domain – biochemical, luminescence, uHTS, primary screen (AID 2599);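 also: plate controls were DMSO wells with enzyme for no effect and DMSO wells lacking enzyme for full effect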
Conditions: Recombinant SENP6 catalytic domain, aminoluciferin luminescence; at 10 µM; stronger effect = higher value

Structure (SMILES) | inhibition
Cc1ccc(N2C(=O)C3C4C=CC(CC4)C3C2=O)cc1Cl (centres undefined) | 14.5%
Brc1ccc(C2CC(c3ccccc3)=Nc3ccccc3N2)cc1 (centres undefined) | 81.3% (active)
CC1(C)O[C@@H]2[C@H](O1)[C@@H](COS(=O)(=O)O)O[C@H]2n1ccc(=O)[nH]c1=O | -11.6%
O=C(c1ccc(F)cc1)n1cc(C(=S)N2CCOCC2)c2ccccc21 | 5.26%
CCCCCC(O)c1cccc(OCc2ccc3ccccc3n2)c1 (centres undefined) | 23%
Cc1ccc(-c2ccnc3nc(Sc4ncc(C(F)(F)F)cc4Cl)nn23)cc1 | 3.77%
Cc1ccc(C(=O)N/C(=C/c2cccnc2)C(=O)O)cc1 | -4.97%
COc1cc(C(=O)NCc2ccc3c(c2)cc(C)n3C)cc(OC)c1OC | 1.27%
CCOC(=O)N1CCN(c2cc(C)c([N+](=O)[O-])cc2F)CC1 | -3.66%
O=C(O)c1ccc(N=NN2CCOCC2)cc1 | 17.8%
CCNc1nc(SCCOc2ccccc2)nc(N(C)C)n1 | -7.75%
N#CCc1c(C#N)c(N)nc(N2CCCC2)c1C#N | -5.83%
Cc1cccc(NC(=O)CSCC(=O)Nc2nnc(C3CC3)s2)c1 | -3.73%
CC(C)Cc1cc(C(=O)Nc2cc(Br)ccc2O)no1 | 58.1% (active)
Cc1ccc(C(=O)N/N=C\c2cc(Br)c(Br)o2)cn1 | 66% (active)
CCCOc1ccc(NC(=O)CC2C(=O)N(C)C(=S)N2Cc2ccc3c(c2)OCO3)cc1 (centres undefined) | -5.66%
COC(=O)c1cccc(C(=O)N2CCC(CCC(=O)NCc3ccc(F)cc3)CC2)c1 | 2.77%
Nc1c(C(=O)OCC(=O)Nc2ccc(OC(F)F)cc2)[nH]c(=O)[nH]c1=O | 4.9%
COc1ccc(/C=N/NC(=O)c2ccncc2)cc1CN1CCCc2ccccc21 | -2.09%
Cc1cccc(-n2c(C)cc(/C=N\NC(=O)c3cccs3)c2C)c1 | -11.3%
Nc1ncc(-c2cc3ccccc3oc2=O)s1 | 92.4% (active)
O=C(Nc1ccccc1C(=O)O)c1cc(S(=O)(=O)N2CCCCC2)cs1 | 15.3%
CC(NC(=S)Nc1ccc(S(N)(=O)=O)cc1)c1ccc2c(c1)OCO2 (centres undefined) | 7%
CCn1c(=O)cc(SCC(=O)NCCC2=CCCCC2)c2ccccc21 | -1.94%
COC(=O)C1=C(C)N(Cc2ccccc2)C(=NCCCOC(C)C)N[C@H]1c1ccccc1 | -15.2%

Structure (SMILES) | inhibition
CC(C)C(=O)NC(NC(=S)NC1CCS(=O)(=O)C1)C(Cl)(Cl)Cl (centres undefined) | -19.9%
COc1ccc(-c2oc3ncn(Cc4ccco4)c(=N)c3c2-c2ccc(OC)cc2)cc1 | -13.1%
Cc1cc(C(=O)N/N=C/c2ccc(N3CCOCC3)cc2)c(C)o1 | 84.3% (active)
CCCCCc1ccc(-c2cn(Cc3ccc4ccccc4c3)nn2)cc1 | -16.8%
COc1ccc(/C=C2\SC(=O)N(CCC(=O)NC3CCS(=O)(=O)C3)C2=O)cc1 (centres undefined) | 12.7%
NC1=NN(c2cccc(C(=O)O)c2)C(=O)C1 | 3.51%
CCCc1ccc(OCc2ccc(C(=O)N/N=C/c3cccc([N+](=O)[O-])c3)o2)c(OC)c1 | -3.27%
CC(=O)C(CC(=O)N1CCCC1)C(=O)Nc1ccc(Cl)cc1 (centres undefined) | -4.11%
COc1ccccc1C(=O)NCCC(=O)NC(C)CCc1ccccc1 (centres undefined) | -4.44%
COc1ccc(C(=O)Nc2ccc(C3(C#N)CCCC3)cc2)cc1OC | 96.3% (active)
CCC1C(=O)c2ccccc2N(C)C1=O (centres undefined) | -9.28%
CCOc1cc(/C=N/NC(=O)c2cc(-c3ccccc3)nc3ccccc23)ccc1O | 19.5%
CCCn1nnc(NC(=O)COc2ccc(CC)cc2)n1 | 1.27%
CCCc1ccc(OCCNC(=O)c2ccccc2Br)cc1 | 14.6%
Cc1ccn(-c2cccc(-n3ccc(C)n3)n2)n1 | -0.107%
Fc1ccc(COc2ccc(-c3nnco3)cc2)cc1 | 61.6% (active)
CC(C)C(=O)Nc1ccc(C(=O)NNC(=O)c2cccs2)cc1 | 3.9%
O=C1CCC(=O)N1c1ccc(NCCc2ccccc2F)c([N+](=O)[O-])c1 | 11.8%
Nc1ccc2nn(-c3ccc(Cl)cc3)nc2c1 | 95% (active)
CC(C)c1nc(SCC(=O)NC(=O)NC(C)(C)C)n[nH]1 | -25.6%
Cc1ccc(C(=O)NNC2=Nc3cc([N+](=O)[O-])ccc3OC2)cc1 | -18.4%
Cc1cnc(NC(=O)C2CCCC2)s1 | 8.65%
COc1ccc(OCC(=O)Nc2ccc(NC(=O)c3ccco3)c(C)c2)cc1 | -34.6%
O=C(CN1CCN(S(=O)(=O)c2cccc(Cl)c2)CC1)N1CCCCC1 | -12.8%
Cc1ccc(S(=O)(=O)Nc2nc3ccccc3nc2N2CCc3ccccc3C2)cc1 | 72.3% (active)

Structure (SMILES) | inhibition
O=C(NCc1ccccc1CN1CCCC1)c1cccc(S(=O)(=O)Nc2ccc(F)cc2)c1 | 18.3%
Brc1ccccc1C1N=C(c2ccccc2)NO1 (centres undefined) | 38.9%
Brc1ccc2nc(N3CCCC3)sc2c1 | 75.4% (active)
O=C(Nc1cc2ccccc2oc1=O)C1CCCCC1 | 62.5% (active)
Cc1ccc(NC(=O)CSc2nc(=O)n(CCN(C)C)c3c2CCCC3)c(C)c1 | -3.87%
CC(C)n1cnc2c(NCc3ccccc3)cc(N[C@@H](CO)Cc3ccccc3)cc21 | 75.8% (active)
Cn1c(-c2ccc(C(=O)c3ccccc3)s2)nc2ccccc21 | 68.7% (active)
Cc1cc(C)n2nc(C(=O)Nc3cccc(S(=O)(=O)N4CCOCC4)c3)nc2n1 | -2.51%
C/C(=C\c1ccco1)C1Nc2cccc3cccc(c23)N1 | -84.6%
CN(CC1CCCN(CCc2cccc(C(F)(F)F)c2)C1)C(=O)c1ccc2nc[nH]c2c1 (centres undefined) | -6.57%
CC(C)CN(Cc1c(O)ccc2c(=O)c(-c3ccccc3)coc12)CC(C)C | -12.1%
Cc1ccc(S(=O)(=O)N(C)CC(=O)OCC(=O)N2CC(=O)Nc3ccccc32)cc1 | -8.14%
O=C(NC1CCCCC1)c1ccc(-c2ccc(Cl)cc2)o1 | -2.51%
C[C@@H]1CN([C@@H](C)CO)C(=O)c2cc(NC(=O)C3CC3)ccc2O[C@H]1CN(C)C | 1.75%
CCCCNC(=O)c1cn(CC)c2cc(N3CCN(C(=O)c4ccco4)CC3)c(F)cc2c1=O | 12.7%
Cc1oc2c(c1C(=O)N1CCOCC1)C(=O)c1ccccc1C2=O | 68.9% (active)
OCC[C@H]1C[C@H](O)[C@@H](O)[C@]2(CCCCO2)O1 | -7.27%
CCCc1nc2ccccc2c(=O)n1/N=C/c1ccc(O)c(O)c1 | -27.3%
O=S(=O)(Nc1ccc(O)c2ccccc12)c1ccc(OC(F)(F)F)cc1 | 74.9% (active)
O=C(Nc1nnc(C2CC2)s1)c1ccccn1 | 69.2% (active)
COc1cc(C)nc(N2CCCC(C(=O)NCC(C)C)C2)n1 (centres undefined) | -10.1%
COc1ccc(NC(=O)C2COc3ccccc3O2)cc1 (centres undefined) | 2.57%
CCOC(=O)c1cccc(NC(=O)CCOc2ccccc2)c1 | -8.69%
COc1ccc(OCC(=O)NN2Cc3ccccc3C2=N)cc1 | -3.36%
CCN1C(=O)c2cccc3c(S(=O)(=O)Nc4ccccc4O)ccc1c23 | -9.84%

Structure (SMILES) | inhibition
CC(C)C(NS(=O)(=O)c1cccs1)C(=O)Nc1nc(C(C)(C)C)cs1 (centres undefined) | -11.7%
CC(=O)c1cc2c(cc1N)OCO2 | 1.73%
O=C(NCCCn1ccnc1)c1cc(-c2ccccc2)on1 | 13.4%
O=C(Nc1ccc(-c2ccc3nncn3n2)cc1)C1CCCCC1 | -18.8%
C[n+]1ccc(C(=O)NCc2ccccc2)cc1 | -12.9%
CCCCC(CC)C(=O)Nc1ccc(Cl)cn1 (centres undefined) | 0.311%
Cc1cc(NC(=O)COc2ccccc2C#N)no1 | 4.16%
CC1(C)CC(=O)c2c(n(S(=O)(=O)c3ccccc3)c3ccc(NS(=O)(=O)c4ccccc4)cc23)C1 | 6.92%
O=C(Cc1ccc(S(=O)(=O)N2CCOCC2)s1)NCCC(c1ccccc1)c1ccccc1 | -9.6%
COc1ccc(C(=O)Nc2nc(-c3ccc(OC)cc3)c(-c3ccc([N+](=O)[O-])cc3)s2)cc1 | -31.8%
Cn1ncc2c(NNC(=O)Cc3cccc4ccccc34)ncnc21 | -8.95%
CC(C)=C(NC(=O)c1ccccc1)C(=O)N/N=C(\C)c1ccccc1O | -21.8%
COc1ccc(C(=O)O/N=C(\N)c2ccccn2)cc1[N+](=O)[O-] | 13%
Cc1ccc2cc(/C=N/Nc3ccc(C(=O)O)cc3)c(Cl)nc2c1 | -25%
CC(OC(=O)c1ccc(S(=O)(=O)N2CCOCC2)cc1)c1ccccc1 (centres undefined) | -4.11%
C1=C(CCNc2ncnc3c2cnn3-c2ccccc2)CCCC1 | 62.1% (active)
O=S(=O)(Nc1ccc2nc(N3CCOCC3)sc2c1)c1ccccc1 | -2.51%
COc1ccc(OCC(=O)Nc2nnc(-c3ccco3)s2)cc1 | -16.6%
O=C(CCC(=O)c1cccs1)Nc1nc2ccccc2s1 | -6.28%
CCc1noc(C)c1C(=O)Nc1nc2ccc(OC)cc2s1 | 59.6% (active)
CCOc1ccc(N/C=C/C(=O)c2ccccc2)cc1 | 94.4% (active)
COC(=O)c1ccccc1NC(=O)C1(S(=O)(=O)c2ccc(Cl)cc2)CC1 | 16.9%
Cc1noc(C)c1CSCC(=O)Nc1nc2ccc(Oc3ccccc3)cc2s1 | 14.7%
CC(NC(=O)c1cccc(S(=O)(=O)N2CCc3ccccc3C2)c1)c1ccco1 (centres undefined) | -17.8%
